Hit rate of the full screen: of about 300,000 compounds, about 37,000 (12%) were called active. No stated cut-off is given here; in the data, active means max response mostly above about 13% (no sharp cut-off); inactive means mostly below about 14%. Many of the other results were omitted from the sample, so actives are more common in it than they were.
Experiment: Cycloheximide Counterscreen for Small Molecule Inhibitors of Shiga Toxin; further: read at 38.3 µM for the half of the compounds with a filed dose; 0% is about no effect
Conditions: cell reporter, cycloheximide protein synthesis inhibition counterscreen; hits give high values

Row | SMILES | max response
1 | CCOC(=O)N1CCN(C(=O)CNC(=O)Cc2ccc(Cl)cc2)CC1 | -1.82% (inactive)
2 | O=C(Nc1ccc([N+](=O)[O-])cc1)C1CC12CCC2 (stereo not given) | 21.8% (active)
3 | O=C(Cn1cnc2ccccc21)N/N=C/c1ccco1 | 7.5% (inactive)
4 | Cc1cc(C2=NNC(=Nc3ccc(S(=O)(=O)N4CCOCC4)cc3)SC2)c(C)n1CC1CCCO1 (stereo not given) | 19.4% (inactive)
5 | O=C(c1ccccc1)c1ccc(OC(=O)N2CCCC2)cc1 | 37.5% (active)
6 | COc1cccc(C(=O)NCCSc2ccc(Br)cc2)c1 | 3.16% (inactive)
7 | CC(=O)NS(=O)(=O)c1ccc(N/C(N)=N/c2nc(C)cc(C)n2)cc1 | -0.472% (inactive)
8 | O=C(NCc1ccncc1)C(=O)NCC1OCCN1S(=O)(=O)c1ccc(Br)cc1 (stereo not given) | -5.83% (inactive)
9 | Cc1cccc(/C(N)=N/OC(=O)c2ccccc2Cl)c1 | 37% (active)
10 | CCc1ccccc1NC(=S)Nc1cc(OC)c(NC(=O)C(C)C)cc1OC | -6.46% (inactive)
11 | CC1=C(C(=O)OC(C)(C)C)C(c2ccc(Br)cc2)NC(=O)N1CCCC(=O)O (stereo not given) | -2.28% (inactive)
12 | CCCCN(Cc1ccccc1)C(=O)C1CCN(Cc2sccc2C)CC1 | -5% (inactive)
13 | Cc1nc2ccccc2c(=O)n1NC(=O)c1ccccc1 | -1.37% (inactive)
14 | COC(=O)c1sc(-c2ccc(C(C)(C)C)cc2)cc1NC(=O)/C=C/C(=O)O | 45.7% (active)
15 | CCn1cc(C(=O)N[C@@H](C)C(=O)NCCO)c(=O)c2cc3c(cc21)OCO3 | -1.13% (inactive)
16 | Cc1c(C(=O)OC(C)C)sc(NC(=O)c2cccnc2)c1C#N | 1.72% (inactive)
17 | CC(C)(C)C1CCC(C(=O)NCC(c2cccs2)N2CCOCC2)CC1 (stereo not given) | 1.44% (inactive)
18 | COc1ccccc1-n1c(O)c(C=NC2CC2)c(=O)[nH]c1=O | -4.22% (inactive)
19 | CCOC(=O)C1CCN(S(=O)(=O)c2ccc3c(c2)N(C)C(=O)CC(=O)N3C)CC1 | -2.95% (inactive)
20 | O=C(Nc1ccc(S(=O)(=O)N2CCOCC2)cc1)c1ccc2ncsc2c1 | 43.1% (active)
21 | O=C(CCc1nnc2ccc(NCc3ccccc3Cl)nn12)NCC1CCN(C2CCCC2)C1 (stereo not given) | -4.64% (inactive)
22 | Cc1ccc(S(=O)(=O)N(C)C)cc1NC(=O)COC(=O)C1COc2ccccc2O1 (stereo not given) | -1.56% (inactive)
23 | CC(C)(C)n1ncc2c(=O)n(Cc3ccc(Cl)cc3)cnc21 | 11.3% (inactive)
24 | O=C(/C=C/c1ccc(F)cc1)Nc1cccc(S(=O)(=O)Nc2cccc(C(F)(F)F)c2)c1 | -2.37% (inactive)
25 | Cc1cc2c(cc1C)N(C(=O)CN1C(=O)c3ccccc3C1=O)C(C)(C)c1ssc(=S)c1-2 | -0.934% (inactive)

Source: PubChem BioAssay AID2314 (National Center for Advancing Translational Sciences (NCATS), 2010)
